Results as given in PubChem BioAssay AID1159580 (chemical genetic matrix, 2015).
Screen size: about 5,500 compounds; about 2,000 (36%) were called active. About 18% were inconclusive and are not listed. Cut-off read from the data, not from the text of the source: active = normalized growth mostly below about 0.91 (no sharp cut-off); inconclusive = no clear call, values can overlap the other calls; inactive = mostly above about 0.92. This is one part of the list.

Assay: chemical genetic growth profiling, strain panel (AID 1159580);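 note: tested at 20 µM; growth read once vehicle control cultures reached saturation at 30 °C; 1 = growth at the plate median or of vehicle wells; lower values mean less growth of the strain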
Conditions: growth OD

Measured: normalized growth

C=C1CCC2C(CC2(C)C)C(=O)CCC1O (stereo unspecified)
inactive: S. cerevisiae deletion strains, locus YJL168C, strain set2, hits give low values 1.01 | S. cerevisiae deletion strains, locus YJL187C, strain SWE1 (second series), hits give low values 1.06 | S. cerevisiae deletion strains, locus YJL187C, strain SWE1, hits give low values 0.993 | S. cerevisiae deletion strains, locus YJR066W, strain TOR1, hits give low values 0.949 | S. cerevisiae deletion strains, locus YKL009W, strain mrt4, hits give low values 1.02 | S. cerevisiae deletion strains, locus YKL068W, hits give low values 1 | S. cerevisiae deletion strains, locus YKL085W, strain MDH1 (second series), hits give low values 0.993 | S. cerevisiae deletion strains, locus YKL085W, strain MDH1, hits give low values 0.993 | S. cerevisiae deletion strains, locus YKL160W, strain elf1, hits give low values 0.982 | S. cerevisiae deletion strains, locus YKR001C, strain vps1, hits give low values 1.02 | S. cerevisiae deletion strains, locus YKR026C, strain gcn3, hits give low values 1 | S. cerevisiae deletion strains, locus YKR091W, strain srl3, hits give low values 0.988 | S. cerevisiae deletion strains, locus YLL001W, strain dnm1, hits give low values 0.954 | S. cerevisiae deletion strains, locus YLL026W, hits give low values 1 | S. cerevisiae deletion strains, locus YLL041C, strain sdh2, hits give low values 0.987 | S. cerevisiae deletion strains, locus YLR027C, strain aat2, hits give low values 0.996 | S. cerevisiae deletion strains, locus YLR039C, strain RIC1, hits give low values 1.04 | S. cerevisiae deletion strains, locus YLR058C, strain SHM2, hits give low values 1.04 | S. cerevisiae deletion strains, locus YLR102C, strain apc9, hits give low values 1.01 | S. cerevisiae deletion strains, locus YLR113W, strain HOG1, hits give low values 1.01 | S. cerevisiae deletion strains, locus YLR221C, strain rsa3, hits give low values 1.04 | S. cerevisiae deletion strains, locus YLR258W, strain gsy2, hits give low values 0.993 | S. cerevisiae deletion strains, locus YLR262C, strain YPT6 (second series), hits give low values 1.01 | S. cerevisiae deletion strains, locus YLR268W, strain sec22, hits give low values 1 | S. cerevisiae deletion strains, locus YLR320W, strain mms22, hits give low values 1.06 | S. cerevisiae deletion strains, locus YLR342W, strain FKS1, hits give low values 0.997 | S. cerevisiae deletion strains, locus YLR357W, strain rsc2, hits give low values 0.981 | S. cerevisiae deletion strains, locus YLR370C, strain arc18, hits give low values 1 | S. cerevisiae deletion strains, locus YLR371W, strain rom2, hits give low values 1.02 | S. cerevisiae deletion strains, locus YLR384C, strain iki3, hits give low values 1.01 | S. cerevisiae deletion strains, locus YLR418C, strain cdc73, hits give low values 1.05 | S. cerevisiae deletion strains, locus YML016C, strain PPZ1, hits give low values 1.02 | S. cerevisiae deletion strains, locus YML032C, strain rad52, hits give low values 1.01 | S. cerevisiae deletion strains, locus YML120C, strain ndi1, hits give low values 0.965 | S. cerevisiae deletion strains, locus YML124C, strain tub3, hits give low values 1.01 | S. cerevisiae deletion strains, locus YMR058W, strain fet3, hits give low values 0.98 | S. cerevisiae deletion strains, locus YMR078C, strain ctf18, hits give low values 1.01 | S. cerevisiae deletion strains, locus YMR125W, strain sto1, hits give low values 0.973 | S. cerevisiae deletion strains, locus YMR129W, hits give low values 1.01 | S. cerevisiae deletion strains, locus YMR205C, strain PFK2, hits give low values 0.955 | S. cerevisiae deletion strains, locus YMR223W, strain ubp8, hits give low values 1.03 | S. cerevisiae deletion strains, locus YMR231W, strain pep5, hits give low values 1.01 | S. cerevisiae deletion strains, locus YMR307W, strain GAS1, hits give low values 1.07 | S. cerevisiae deletion strains, locus YNL067W, strain RPL9B, hits give low values 1.03 | S. cerevisiae deletion strains, locus YNL071W, strain lat1, hits give low values 0.992 | S. cerevisiae deletion strains, locus YNL128W, strain TEP1, hits give low values 0.993 | S. cerevisiae deletion strains, locus YNL183C, strain NPR1, hits give low values 0.968 | S. cerevisiae deletion strains, locus YNL209W, strain ssb2, hits give low values 0.987 | S. cerevisiae deletion strains, locus YNL233W, strain BNI4, hits give low values 1.05 | S. cerevisiae deletion strains, locus YNL248C, strain rpa49, hits give low values 1.01 | S. cerevisiae deletion strains, locus YNL250W, strain rad50, hits give low values 1.05 | S. cerevisiae deletion strains, locus YNL271C, strain bni1, hits give low values 1.01 | S. cerevisiae deletion strains, locus YNL298W, strain CLA4, hits give low values 1.03 | S. cerevisiae deletion strains, locus YNL307C, strain MCK1, hits give low values 1.03 | S. cerevisiae deletion strains, locus YNL322C, strain KRE1 (second series), hits give low values 0.974 | S. cerevisiae deletion strains, locus YNL322C, strain KRE1, hits give low values 0.991 | S. cerevisiae deletion strains, locus YNR049C, strain mso1, hits give low values 0.995 | S. cerevisiae deletion strains, locus YNR052C, strain pop2, hits give low values 1.03 | S. cerevisiae deletion strains, locus YOL012C, strain htz1 0.879 | S. cerevisiae deletion strains, locus YOL147C, strain pex11, hits give low values 1 | S. cerevisiae deletion strains, locus YOR001W, strain rrp6, hits give low values 1.02 | S. cerevisiae deletion strains, locus YOR061W, strain CKA2, hits give low values 1.02 | S. cerevisiae deletion strains, locus YOR069W, strain VPS5, hits give low values 1.01 | S. cerevisiae deletion strains, locus YOR070C, strain gyp1, hits give low values 1.02 | S. cerevisiae deletion strains, locus YOR080W, strain dia2, hits give low values 0.995 | S. cerevisiae deletion strains, locus YOR083W, strain WHI5, hits give low values 0.988 | S. cerevisiae deletion strains, locus YOR106W, strain vam3, hits give low values 0.961 | S. cerevisiae deletion strains, locus YOR136W, strain idh2, hits give low values 1.01 | S. cerevisiae deletion strains, locus YOR144C, strain elg1, hits give low values 1 | S. cerevisiae deletion strains, locus YOR184W, strain ser1, hits give low values 0.989 | S. cerevisiae deletion strains, locus YOR231W, strain MKK1, hits give low values 0.994 | S. cerevisiae deletion strains, locus YOR265W, strain rbl2, hits give low values 0.992 | S. cerevisiae deletion strains, locus YOR270C, strain vph1, hits give low values 0.986 | S. cerevisiae deletion strains, locus YOR290C, strain snf2, hits give low values 0.956 | S. cerevisiae deletion strains, locus YOR316C, strain cot1, hits give low values 1.03 | S. cerevisiae deletion strains, locus YPL051W, strain arl3, hits give low values 1 | S. cerevisiae deletion strains, locus YPL078C, strain atp4, hits give low values 0.946 | S. cerevisiae deletion strains, locus YPL106C, strain sse1, hits give low values 0.958 | S. cerevisiae deletion strains, locus YPL240C, strain hsp82, hits give low values 0.998 | S. cerevisiae deletion strains, locus YPL256C, strain CLN2, hits give low values 1.02 | S. cerevisiae deletion strains, locus YPR119W, strain clb2, hits give low values 1.02 | S. cerevisiae deletion strains, locus YPR141C, strain kar3, hits give low values 1.01 | S. cerevisiae deletion strains, locus YPR163C, strain tif3, hits give low values 1.02 | S. cerevisiae deletion strains, locus YPR167C, strain met16, hits give low values 1.02 | S. cerevisiae deletion strains, strain wtn01, hits give low values 1.01 | S. cerevisiae strains, strain wild type, hits give low values 0.989
